PubChem BioAssay AID588778 (Southern Research Institute, 2011)
Hit rate of the full screen: of about 10,000 compounds, fewer than 10 were called active. The rule behind the calls is not given here. These entries were drawn from the full list.

Assay: Vibrio cholerae motility inhibitors, OD read-out (AID 588778)
Settings: stronger effect = higher value
[1] = measured here: bacterial viability at 10 ug/mL

SMILES	inhibition (concentration not given here)	inhibition [1] [%]
Cc1c(NC(=O)c2nn3c(C(F)(F)F)c4c(nc3c2Cl)-c2ccccc2CC4)c(=O)n(-c2ccccc2)n1C	-11.3% (inactive)	-0.51
S=C1NC(C23CC4CC(CC(C4)C2)C3)=CC(c2ccc(Cl)cc2)N1 (configuration not stated)	-6.78% (inactive)	-4.13
CC(C)CC(C(=O)Oc1ccc2c3c(c(=O)oc2c1)CCC3)N1C(=O)c2ccccc2C1=O (configuration not stated)	6.55% (inactive)	-2.25
CCC(=O)OCC12COC3c4ccccc4OC(C)(CC1C)C3C2C (configuration not stated)	-16.5% (inactive)	-10.6
CCOC(=O)c1ccc(NC(=O)COc2ccc3oc(=O)cc(C)c3c2)cc1	-17.2% (inactive)	-0.82
Cc1ccccc1C(=O)N1CCN(c2nc(N3CCCC3)nc(N3CCCC3)n2)CC1	-0.47% (inactive)	0.25
O=C(Cc1c(F)cccc1Cl)NCc1ccc2c(c1)OCO2	40% (inactive)	7.78
O=C(CSc1nnnn1-c1ccccc1)c1cc2ccccc2oc1=O	3.97% (inactive)	-4.29
COCCSc1nnc(NC(=O)Cc2c(F)cccc2Cl)s1	-2.92% (inactive)	-1.31
O=C(NC(=O)c1ccccc1)Nc1ccc(Br)cc1	-16.2% (inactive)	-9.72
COc1c(C)cc(Br)cc1C(=O)NC(=S)Nc1nc(C)cc(C)n1	-16.1% (inactive)	-11.8
CCCCC(=O)Nc1ccc(NC(=O)C(Cl)(Cl)Cl)cc1OC	3.09% (inactive)	-3.52
O=C(CCOc1ccccc1)Nc1ccc(Br)cc1	-9.09% (inactive)	-6.95
O=C(NCc1ccc(-c2nc3ccccc3s2)cc1)c1ccc(Br)o1	1.75% (inactive)	9.78
Cc1ccc(S(=O)(=O)Nc2cc(Sc3nnnn3-c3ccccc3)c(O)c3ccccc23)cc1	15.9% (inactive)	1.17
COC(=O)C1=C(C)NC(C)=C(C(=O)OC)C1c1sccc1C	20.1% (inactive)	-0.13
CC(=O)CSc1nnc(-c2cccnc2)o1	-0.39% (inactive)	0.24
O=C(O)C(Cc1ccccc1)N1C(=O)/C(=C/c2ccc([N+](=O)[O-])cc2)SC1=S (configuration not stated)	8.42% (inactive)	1.4
CCOC(=O)c1c(NC(=O)Nc2ccccc2C)sc2c1CC(C)(C)OC2	9.16% (inactive)	24.8
COc1ccc(OC)c(C(=O)CCC(=O)Nc2cccc(C(F)(F)F)c2)c1	-4.82% (inactive)	3.82
CCOC(=O)C1(NC(=S)N(CC)CC)Sc2cc(C)ccc2NC1=O (configuration not stated)	12.1% (inactive)	13.5
CCN(CC)c1ccc(CNC(C)C(O)c2ccccc2)cc1 (configuration not stated)	19.9% (inactive)	5.6

SMILES	inhibition (concentration not given here)	inhibition [1] [%]
c1ccc2nc3c(nc2c1)CCc1nonc1-3	0.045% (inactive)	-1.06
CCOC(=O)c1ccc(CNC(=O)CCC(=O)O)cc1	2.35% (inactive)	-10.3
O=C(CCC(=O)Nc1ccccc1Cl)NNC(=O)Nc1ccc(F)cc1F	-13.9% (inactive)	-8.28
O=C(c1c(F)cccc1F)N1CCN(C(c2ccccc2)c2ccccc2)CC1	11.9% (inactive)	-2.62
O=C(NC(=S)NNC(=O)c1cnccn1)c1ccc(F)cc1	17.5% (inactive)	4.07
CCSc1nnc(NC(=O)c2ccc(Br)s2)s1	-21.3% (inactive)	-10.2
O=C(O)CCc1ccc(-c2cccs2)n1-c1cc(Cl)ccc1Cl	5.81% (inactive)	-0.02
CCc1ccccc1OCCCCn1c2ccccc2c2ccccc21	-30.3% (inactive)	-15.4
COCCSc1ccccc1C(=O)NCc1ccc(S(N)(=O)=O)cc1	4.8% (inactive)	5.23
CCCC(=O)N1CCN(c2ccc(NC(=O)COc3ccc(C)c(C)c3)cc2Cl)CC1	10.7% (inactive)	4.97
O=C(Nc1nnc(C(F)(F)F)s1)C(Sc1ccccc1)c1ccccc1 (configuration not stated)	-9.96% (inactive)	-4.95
O=C(Cc1ccccc1Cl)c1ccc(O)c(O)c1O	12.7% (inactive)	2.63
COc1cc(OC)c(NC(=O)c2csc3ccccc23)cc1Cl	4.43% (inactive)	1.11
COC(C(=O)Nc1cc([N+](=O)[O-])ccc1C)c1ccccc1 (configuration not stated)	3.61% (inactive)	-3.16
O=C(OCc1ccccc1F)c1ccc([N+](=O)[O-])cc1Cl	45.5% (inactive)	18.5
Cn1ncc(C#N)c1NC(=O)C1CC(c2c(F)cccc2Cl)=NO1 (configuration not stated)	15.8% (inactive)	10.8
Cn1nc([N+](=O)[O-])nc1Sc1nnc(-c2cccnc2)o1	44.4% (inactive)	15.6
COc1cc2c(NCc3ccccc3)cc(O)c(CC(=O)Nc3ccc(Cl)cc3)c2cc1OC	8.57% (inactive)	1.46
Cc1ccc(-c2c(C(=O)NNC(=S)NCC3CCCO3)csc2C)cc1 (configuration not stated)	17.3% (inactive)	-2.95
Cc1ccccc1NC(=S)NC1CCCC1	-3.76% (inactive)	-1.53
O=C(CSc1nc2ccccc2s1)NNC(=S)Nc1ccc(F)c(Cl)c1	47.6% (inactive)	18.2
Cc1ccc2c(c1)C(=O)C(=O)N2	26.8% (inactive)	12.9

SMILES	inhibition (concentration not given here)	inhibition [1] [%]
Cc1nc(Oc2ccc3c(c2)OCO3)c2cc(-c3ccccc3)sc2n1	6.33% (inactive)	0.3
Cc1ccc2cccc(OCc3nnc(-c4ccccc4)o3)c2n1	14.5% (inactive)	-1.8
COC(=O)c1ccc2ccn(CC(N)=O)c2c1	8.78% (inactive)	7.37
COc1cccc(/C=C/C2=NN(c3ccc(Cl)c(Cl)c3)C(c3cccc(OC)c3OC)C2)c1OC (configuration not stated)	26.7% (inactive)	13.6
Cc1ccccc1NC(=O)NC1CCS(=O)(=O)C1 (configuration not stated)	-0.46% (inactive)	-4.02
C=CCOc1cccc(CNc2ccc3[nH]c(=O)[nH]c3c2)c1	33.7% (inactive)	18.3
Cc1ccc2nc(-c3cccnc3)cc(C(=O)Nc3ccc4c(C)cc(=O)oc4c3)c2c1	-7.04% (inactive)	9.26
O=C(O)Cc1ccc(NC(=O)c2cccnc2C(=O)O)cc1	-4.82% (inactive)	-2.46
Cc1ccc(NC(=O)c2ccccc2NC(=O)Cc2ccc(Cl)cc2)cc1C	11.1% (inactive)	19.3
O=C1C(c2ccccn2)=C(O)c2ccccc21	14.8% (inactive)	4.31
O=C(NCCSCc1ccco1)Nc1ccccc1	22.3% (inactive)	0.29
O=C(CSCc1ccc([N+](=O)[O-])cc1)N1CCN(c2cccc(Cl)c2)CC1	-5.85% (inactive)	-3.47
Cc1cc2[nH]c(=S)n(Cc3ccccc3Cl)c2cc1C	-26.6% (inactive)	-12.9
O=C(NC(=O)C(Cl)(Cl)Cl)NC1CCCC1	-16.4% (inactive)	3.96
O=C(NC(=S)Nc1ccccc1C(=O)NC1CCCCC1)c1ccco1	3.43% (inactive)	7.92
CCn1ccc(C(=O)Nc2ccc(C(F)(F)F)cc2Cl)n1	-7.69% (inactive)	-1.52
Cc1cc(N2C(=O)CC(Cc3ccc(Cl)cc3)C2=O)no1 (configuration not stated)	1.86% (inactive)	-6.9
O=C(CC(NC(=S)Nc1ccccc1)c1ccccc1)c1ccccc1 (configuration not stated)	15.4% (inactive)	5.66
CC(C)C(C(=O)O)c1ccc([N+](=O)[O-])cc1 (configuration not stated)	6.16% (inactive)	-2.35
COc1ccc([N+](=O)[O-])cc1CSc1ccccn1	-1.69% (inactive)	-0.75
CC(C)CNC(=S)NNC(=O)CC(C)O (configuration not stated)	52.6% (inactive)	22.3
CSCCC(C(=O)O)n1c(-c2ccc3ccccc3n2)n[nH]c1=S (configuration not stated)	-9.7% (inactive)	-4.1

SMILES	inhibition (concentration not given here)	inhibition [1] [%]
Cc1ccc(C(C)C)c(OCCSc2nc3ccccc3n2CC(O)CO)c1 (configuration not stated)	6.25% (inactive)	-5.04
O=C(O)CCn1c2ccccc2c2ccccc21	15.5% (inactive)	-1.8
COc1ccc(NC(=O)c2cc(S(=O)(=O)N3CCOCC3)c(Cl)cc2Cl)c([N+](=O)[O-])c1	-16.3% (inactive)	-8.39
O=C(NCc1ccc(Cl)c(Cl)c1)c1ccc(Br)o1	20.3% (inactive)	4.03
COc1ccc2cnn(-c3ccccc3)c(=O)c2c1OC	12% (inactive)	4.55
CCOc1cc(C(=S)N2CC(C)OC(C)C2)cc(I)c1OCC(=O)N1CCCC1 (configuration not stated)	11% (inactive)	5.69
CC(C)(O)C#Cc1ccc(C(=O)NC2CCCCC2)cc1	12.9% (inactive)	20.2
Cc1cc(=O)[nH]c2c1cnn2Cc1ccccc1	49.6% (inactive)	17.8
Cc1c(NC(=O)C2CC(c3c(F)cccc3Cl)=NO2)c(=O)n(-c2ccccc2)n1C (configuration not stated)	0.12% (inactive)	-4.39
CC1(C(=O)NN2CCOCC2)CC1(Cl)Cl (configuration not stated)	1.9% (inactive)	-3.31
CC(=O)c1cccc(NC(=O)C2CC(=O)N(Cc3ccccc3)C2)c1 (configuration not stated)	-14% (inactive)	-3.46
C#CCOc1c(Br)cc(/C=C/[N+](=O)[O-])cc1OC	33.7% (inactive)	7.02
COc1ccc(C(=O)NCc2ccoc2C(=O)O)cc1	16.5% (inactive)	8.04
O=C(Cn1cnc2ccccc2c1=O)c1ccc(Br)cc1	-17.8% (inactive)	-8.61
Cc1cc(C)n2nc(Cc3ccccc3)c(-c3cccc4ccccc34)c2n1	0.73% (inactive)	8.65
O=CN1Cc2ccccc2-c2ccccc2C1	6.8% (inactive)	3.25
O=C(CNC(=S)NC(=O)c1ccc(F)cc1)c1ccccc1	-64% (inactive)	-21.1
O=C(c1ccccc1Oc1ccc(C(F)(F)F)cc1[N+](=O)[O-])N1CCOCC1	-15.4% (inactive)	-2.04
CN1CCN(C(=O)c2ccccc2NC(=O)Nc2ccccc2)CC1	15.9% (inactive)	1.65
COc1cccc(/C=C(\C#N)c2ccccc2)c1OC(C)C	22.8% (inactive)	-2.34
